Records with an inconclusive call do not appear. Calls of active or inactive are those of the source. The call rests on the fitted dose curve; in most records, active means well fitted inhibition curve with a large enough effect; inconclusive means small, poorly fitted or top-dose-only effect; inactive means no such curve, though single readings can be large or run the other way.
On the % scale 0 is the no-effect control and ±100 the full control effect; potency means the concentration at half of the fitted maximal effect.

Sequence of N-terminal Xaa-Pro-Lys N-methyltransferase 1 (Homo sapiens) (Q9BV86 whole entry, looked up): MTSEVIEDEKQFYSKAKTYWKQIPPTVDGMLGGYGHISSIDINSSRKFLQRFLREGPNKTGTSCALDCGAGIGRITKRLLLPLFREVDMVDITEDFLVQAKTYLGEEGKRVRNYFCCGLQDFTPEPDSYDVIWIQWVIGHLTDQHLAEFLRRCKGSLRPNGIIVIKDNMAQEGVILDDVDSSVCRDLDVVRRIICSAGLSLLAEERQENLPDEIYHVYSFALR

This assay addresses N-terminal Xaa-Pro-Lys N-methyltransferase 1 (Homo sapiens) (UniProt Q9BV86). Kind of assay: qHTS Assay for Inhibitors of N-terminal methyltransferase 1 (NTMT1): LOPAC validation of the NTMT1 SAHH-coupled ThioGlo3 Assay (AID 1347143).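 Further: SAH from peptide methylation measured as thiol fluorescence via SAHH coupling and ThioGlo3; nearly all actives have a fitted effect of over 70% in size.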 The following applies: recombinant NTMT1, SAHH-coupled ThioGlo3 fluorescence; series mostly up to 114 µM; activity change, negative = inhibition: at the top concentration. The text has this:
Assay Submitter (PI): Rong Huang Ph.D, Purdue University, West Lafayette, IN 47907 The N-terminal methytransferase 1 is the first methyltransferase that methylates protein alpha-N-amines and plays an important role in regulating cell mitosis, chromatin interactions and DNA repair. It is observed to be over-expressed in various cancer patient tissues like malignant melanoma and colorectal cancer tissues. Knockdown of NTMT1 in cancer cells causes cell mitotic defects and enhances sensitivity to DNA damaging chemotherapeutics. […] These critical cellular processes in which NTMT1 is implicated, coupled with emerging links to cellular dysfunction, strengthen the inference that NTMT1 is a compelling novel anticancer target. Progress have been made in understanding the molecular properties of NTMT1 and the biological consequences of protein alpha-N-terminal methylation, but there are no specific small molecule probes available for NTMT1 to fully characterize its MTase activity. To address this unmet need, a panel of assay is created and established to enable quantitative high-throughput screening (qHTS) for novel, potent, and selective small molecule NTMT1 inhibitors. Two orthogonal qHTS that use different reagents (ThioGlo vs. MTaseGlo) are developed for primary robotic screening against the NCATS chemical library of more than 400,000 small molecules. Identified inhibitors are reacquired, validated, and further characterized. […] A pilot screen against the LOPAC library of 1280 compounds is carried out to assess performance of the optimized qHTS in 1536-well plate format. Early Translation Branch (ETB) National Center for Advancing Translational Sciences (NCATS) National Institute of Health (NIH)
Materials: NTMT1 enzyme, substrate SPKRIA, control peptide RCC1-6 is provided by the Huang laboratory. ThioGlo3 Assay: In brief, 125nM NTMT1 enzyme was dispensed into a 1536-well assay plate with Aurora Discovery BioRAPTR Flying Reagent Dispenser (FRD, Beckton-Dickenson). Compounds (at various concentration) or 1uM RCC1-6 (SPKRIA) control were transferred to the assay plate using the Kalypsys 1536-pintool apparatus. After 1 min of room temperature incubation, 1uL of substrate (100uM SAM, 10uM SAHH, 15uM ThioGlo3) was added to the wells bringing the final assay volume to 4uL. Initial (background) fluorescence readout (EX: 340nm, EM: 450nm) was then detected using the PerkinElmer ViewLux microplate imager and a final fluorescence readout was taken after 30 min of room temperature incubation. The data was normalized to the background fluorescence.
For orientation: In qHTS, concentration-response curves come from the screen itself.
Turning to `Cc1cn([C@H]2C=C[C@@H](CO)O2)c(=O)[nH]c1=O`, the “activity change, negative = inhibition” value is -6.88% (inactive). On the same count and under the same terms, then `O=C1N(c2ccccc2)c2ccccc2C1(Cc1ccncc1)Cc1ccncc1`, with -22.2% (inactive). As for `CC#C[C@]1(O)CC[C@H]2[C@@H]3CCC4=CC(=O)CCC4=C3[C@@H](c3ccc(N(C)C)cc3)C[C@@]21C`, the Potency is 11.2 µM (active). On the same count and under the same terms, then `O=c1c(O)c(-c2ccc(O)c(O)c2)oc2cc(O)cc(O)c12`, with 35.5 µM (active). With `NS(=O)(=O)c1cc2c(cc1Cl)NCNS2(=O)=O`, the “activity change, negative = inhibition” value was -10.1% (inactive). Same read-out and setting: then `CC[C@@]1(O)C(=O)OCc2c1cc1n(c2=O)Cc2cc3c(CN(C)C)c(O)ccc3nc2-1`, with 68.1% (inactive); and `CCC1(C)CC(=O)NC1=O` (stereo not given), with -3.1% (inactive); and `CN(C)CCOC(c1ccccc1)c1ccccc1`, with -10.7% (inactive). The same measure, in the same setting: the value for `CN(CCOc1ccc(NS(C)(=O)=O)cc1)CCc1ccc(NS(C)(=O)=O)cc1` was -15.1% (inactive); that for `Cc1ccc(C(=O)Nc2ccc(S(=O)(=O)O)c3cc(S(=O)(=O)O)cc(S(=O)(=O)O)c23)cc1NC(=O)c1cccc(NC(=O)Nc2cccc(C(=O)Nc3cc(C(=O)Nc4ccc(S(=O)(=O)O)c5cc(S(=O)(=O)O)cc(S(=O)(=O)O)c45)ccc3C)c2)c1` was 0.198% (inactive).

In the case of `Cn1cnc2c1c(=O)[nH]c(=O)n2C`, the “activity change, negative = inhibition” value was -10.3% (inactive).

As to `CC12CC3CC(C)(C1)CC(N)(C3)C2`, the “activity change, negative = inhibition” value was -2.57% (inactive). With `CCOC(=O)Nc1ccc(NCc2ccc(F)cc2)nc1N`, the Potency is 50.1 µM (active).

As for `NC(=O)OCC(COC(N)=O)c1ccccc1`, the “activity change, negative = inhibition” value is -3.2% (inactive). For the compound `CN(Cc1cnc2nc(N)nc(N)c2n1)c1ccc(C(=O)N[C@@H](CCC(=O)O)C(=O)O)cc1`, the Potency is 79.4 µM (active). For the compound `O=C(CCCN1CCC(O)(c2ccc(Cl)cc2)CC1)c1ccc(F)cc1`, the “activity change, negative = inhibition” value is -20.4% (inactive).

In the case of `COc1cc2nc(N3CCN(C(=O)c4ccco4)CC3)nc(N)c2cc1OC`, the Potency is 28.2 µM (active). Consider `CCN1CCCC1CNC(=O)c1cc(S(=O)(=O)CC)c(N)cc1OC` (stereo not given), for which the “activity change, negative = inhibition” value was -10.7% (inactive). On the same count and under the same terms, the value for `COc1nc(C)nc(Cl)c1NC1=NCCN1` was -7.57% (inactive); that for `O=C(C1CCCCC1)N1CC(=O)N2CCc3ccccc3C2C1` (stereo not given) was -9.6% (inactive). `CC1COc2c(N3CCN(C)CC3)c(F)cc3c(=O)c(C(=O)O)cn1c23` (stereo not given): the Potency was 56.2 µM (active). On the same count and under the same terms, then `CN1C2CCC1CC(OC(=O)C(CO)c1ccccc1)C2` (stereo not given), with “inactive”. For the compound `Nc1ccn([C@H]2CC[C@@H](CO)O2)c(=O)n1`, the “activity change, negative = inhibition” value is -12.2% (inactive).

`NCCCCCC(=O)O`: the “activity change, negative = inhibition” value is 10.2% (inactive).

`COc1ccc(CCN(C)CCCC(C#N)(c2ccc(OC)c(OC)c2)C(C)C)cc1OC` (stereo not given): the “activity change, negative = inhibition” value was -20.3% (inactive). Consider `CCC1(c2ccccc2)C(=O)NCNC1=O`, for which the “activity change, negative = inhibition” value is -9.22% (inactive). Same read-out and setting: the value for `Cc1cc(C(C)(C)C)cc(C)c1CC1=NCCN1` was -18.5% (inactive); that for `Cc1cnc(C(=O)NCCc2ccc(S(=O)(=O)NC(=O)NC3CCCCC3)cc2)cn1` was -11.9% (inactive).

As to `CC[N+](CC)(CC)CCOc1cccc(OCC[N+](CC)(CC)CC)c1OCC[N+](CC)(CC)CC`, the Potency is 44.7 µM (active). `CCOC(=O)C(C)(C)Oc1ccc(Cl)cc1`: the “activity change, negative = inhibition” value is -19.3% (inactive). Still for that read-out and setting: the value for `Cn1c(=O)c2[nH]cnc2n(C)c1=O` was -3.17% (inactive). The same measure, in the same setting: the value for `CC(C)(C)C(=O)Oc1ccc(S(=O)(=O)Nc2ccccc2C(=O)NCC(=O)O)cc1` was -10.9% (inactive).

Take `OCCN1CCN(CCCN2c3ccccc3Sc3ccc(C(F)(F)F)cc32)CC1`: the Potency was 44.7 µM (active). `CN1CCN(CCCN2c3ccccc3Sc3ccc(Cl)cc32)CC1`: the Potency is 44.7 µM (active).

With `NCCc1cnc[nH]1`, the “activity change, negative = inhibition” value is -21% (inactive). The same measure, in the same setting: the value for `NC12CC3CC(CC(C3)C1)C2` was 3.17% (inactive).

On to `COc1cc2nc(N3CCN(C(=O)C4COc5ccccc5O4)CC3)nc(N)c2cc1OC` (stereo not given), for which the Potency is 56.2 µM (active). For `O=c1[nH]cc(F)c(=O)[nH]1`, the “activity change, negative = inhibition” value was -16.9% (inactive). The same measure, in the same setting: the value for `Cn1c(=O)c2c(ncn2C)n(C)c1=O` was -13.7% (inactive). `O=C1c2c(O)ccc(O)c2C(=O)c2c(NCCNCCO)ccc(NCCNCCO)c21`: the Potency is 50.1 µM (active).

The values above are taken from PubChem BioAssay (NCATS).
